Data on 16 compounds can be found in the supplement of paper PMC6658780.

Structures can show the parent of a compound that is named as a salt. ± gives the standard deviation of the averaged measurements.

In the first experiment the test system is Escherichia coli ATCC BAA-2469. The experiment can be described thus: percent growth inhibition of drug alone vs DMSO control; higher = more growth inhibition. Conditions: antibiotic (0.125x MIC): none (0.1% DMSO); 7 µM. The method, then:
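Prestwick drugs tested at 20 uM and 7 uM with an antibiotic at 0.125x MIC (16 mg/L when MIC >128 mg/L) against E. coli ATCC BAA-2469 (NDM-1) in CAMHB, 384-well plates, duplicate runs. Percent growth inhibition was computed from OD600 (24 h minus 0 h) relative to DMSO wells. Drug + DMSO-only wells are also given. […]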
As to `Oc1c(Cl)cc(Cl)c(Cl)c1Cc1c(O)c(Cl)cc(Cl)c1Cl` [Hexachlorophene], the “percent growth inhibition of drug alone” value worked out at 9.96 ± 8.8%.

For `CCCOc1ccc2[nH]c(NC(=O)OC)nc2c1` [Oxibendazol], the “percent growth inhibition of drug alone” value is 0.775 ± 0.31%.

In the case of `Nc1nc(F)nc2c1ncn2[C@@H]1O[C@H](CO)[C@@H](O)[C@@H]1O` [Fludarabine], the “percent growth inhibition of drug alone” value was determined as 23 ± 20%.

Turning to `C[C@H]1[C@H](NC(=O)/C(=N\OC(C)(C)C(=O)O)c2csc(N)n2)C(=O)N1S(=O)(=O)O` [Aztreonam], the “percent growth inhibition of drug alone” value was 13.2 ± 14%.

As for `Cc1cc(/C=C/c2ccc3cc(N(C)C)ccc3[n+]2C)c(C)n1-c1ccccc1` [Pyrvinium pamoate], the “percent growth inhibition of drug alone” value was determined as 11.8 ± 12%.

For the compound `NS(=O)(=O)c1cc2c(cc1C(F)(F)F)NC(Cc1ccccc1)NS2(=O)=O` (stereo not drawn) [Bendroflumethiazide], the “percent growth inhibition of drug alone” value is -1.67 ± 1.1%.

On to `OC(CCN1CCCC1)(c1ccccc1)C1CCCCC1` (stereo not drawn) [Procyclidine hydrochloride], for which the “percent growth inhibition of drug alone” value is 3.3 ± 1.6%.

In the case of `CCOC(=O)c1ccc(OC(=O)CCCCCNC(=N)N)cc1` [Gabexate mesilate], the “percent growth inhibition of drug alone” value was 3.5 ± 6.5%.

For the compound `CC[C@H]1OC(=O)[C@H](C)[C@@H](O[C@H]2C[C@@](C)(OC)[C@@H](O)[C@H](C)O2)[C@H](C)[C@@H](O[C@@H]2O[C@H](C)C[C@H](N(C)C)[C@H]2O)[C@](C)(O)C[C@@H](C)CN(C)[C@H](C)[C@@H](O)[C@]1(C)O` [Azithromycin], the “percent growth inhibition of drug alone” value came to 22.2 ± 12%.

`O=C1NCCN1c1ncc([N+](=O)[O-])s1` [Niridazole]: the “percent growth inhibition of drug alone” value is 19.9 ± 7.6%.

Take `O=C(N[C@H](CO)[C@H](O)c1ccc([N+](=O)[O-])cc1)C(Cl)Cl` [Chloramphenicol]: the “percent growth inhibition of drug alone” value turned out to be 27.7 ± 12%.

In the case of `CO/N=C(\C(=O)N[C@@H]1C(=O)N2C(C(=O)O)=C(COC(N)=O)CS[C@H]12)c1ccco1` [Cefuroxime sodium salt], the “percent growth inhibition of drug alone” value was -0.846 ± 2.2%.

In the case of `O=C1CN(/N=C/c2ccc([N+](=O)[O-])o2)C(=O)N1` [Nitrofurantoin], the “percent growth inhibition of drug alone” value amounted to 5.87 ± 5.7%.

Still in this experiment, the particulars now being: antibiotic (0.125x MIC): none (0.1% DMSO); 20 µM.
As for `CN(C)c1ccc(O)c2c1C[C@H]1C[C@H]3[C@H](N(C)C)C(O)=C(C(N)=O)C(=O)[C@@]3(O)C(O)=C1C2=O` [Minocycline hydrochloride], the “percent growth inhibition of drug alone” value amounted to 110 ± 14%.

For the compound `CCCOc1ccc2[nH]c(NC(=O)OC)nc2c1` [Oxibendazol], the “percent growth inhibition of drug alone” value amounted to 2.44 ± 0.18%.

For `Nc1nc(F)nc2c1ncn2[C@@H]1O[C@H](CO)[C@@H](O)[C@@H]1O` [Fludarabine], the “percent growth inhibition of drug alone” value stood at 59.1 ± 4.9%.

Consider `Cc1cc(/C=C/c2ccc3cc(N(C)C)ccc3[n+]2C)c(C)n1-c1ccccc1` [Pyrvinium pamoate], for which the “percent growth inhibition of drug alone” value came out at 13.6 ± 3.2%.

As for `NS(=O)(=O)c1cc2c(cc1C(F)(F)F)NC(Cc1ccccc1)NS2(=O)=O` (stereo not drawn) [Bendroflumethiazide], the “percent growth inhibition of drug alone” value is -1.13 ± 2.1%.

In the case of `OC(CCN1CCCC1)(c1ccccc1)C1CCCCC1` (stereo not drawn) [Procyclidine hydrochloride], the “percent growth inhibition of drug alone” value was -0.85 ± 5%.

Regarding `CCOC(=O)c1ccc(OC(=O)CCCCCNC(=N)N)cc1` [Gabexate mesilate], the “percent growth inhibition of drug alone” value is 0.291 ± 0.37%.

In the case of `CO/N=C(\C(=O)N[C@@H]1C(=O)N2C(C(=O)O)=C(COC(N)=O)CS[C@H]12)c1ccco1` [Cefuroxime sodium salt], the “percent growth inhibition of drug alone” value is -0.542 ± 0.39%.

For `Nc1ncn(C2OC(CO)C(O)C2O)c(=O)n1` (stereo not drawn) [Azacytidine-5], the “percent growth inhibition of drug alone” value came to 111 ± 10%.

`O=C1OCCN1/N=C/c1ccc([N+](=O)[O-])o1` [Furazolidone]: the “percent growth inhibition of drug alone” value was found to be 115 ± 13%.
